# Experimental data reported in ChEMBL document CHEMBL1201862, “PubChem BioAssay data set” (2004).
# The campaign covered roughly 360,000 compounds. About 11,000 (3.1%) were called active. Inconclusive results (about 4%) are left out. The rule behind the calls is not given here. The full list was thinned out, with actives kept by preference.
# Target: Thioredoxin glutathione reductase (Schistosoma mansoni) (UniProt Q962Y6)
# Experiment: qHTS Assay for the Inhibitors of Schistosoma Mansoni Peroxiredoxins. [Related pubchem assays: 1011 (Confirmation Concentration-Response Assay for Inhibitors of the Schistosoma mansoni Redox Cascade ), 448 (Schistosoma Mansoni Peroxiredoxins (Prx2) and thioredoxin glutathione reductase (TGR) coupled assay)]
# Format: functional
row,SMILES,Potency
1,Cc1c(C(=O)N2CCCCC2)c(S(=O)(=O)NCCc2ccc(Cl)cc2)c(C)n1C,inactive
2,Cc1ccc(CNC(=O)C(NS(=O)(=O)c2cccc3nsnc23)C(C)C)cc1 (stereo unspecified),inactive
3,Nc1c2c(nn1-c1ccc(C(=O)O)cc1)CNC2,inactive
4,CC(=O)N1CCc2cc(S(=O)(=O)Nc3ccc(C)cc3)ccc21,316 µM (active)
5,Cl.N[C@@H](CCC(=O)O)C(=O)O,5.01 µM (active)
6,Cc1ccc(CNC(=O)C(=O)NCC2OCCN2S(=O)(=O)c2ccc3c(c2)OCCO3)cc1 (stereo unspecified),631 µM (active)
